This is an account of results in PubChem BioAssay AID1347430 (National Center for Advancing Translational Sciences (NCATS), 2020).

Screen size: about 91,000 compounds; about 130 (0.14%) were called active. Not shown: some 3% with an inconclusive outcome. For the sample, actives were picked, then their nearest neighbours and some compounds at random. Unmarked numbers belong to inactive results. Calls follow the shape of the dose curve; as a rule, active = well fitted inhibition curve with a large enough effect; inconclusive = small, poorly fitted or top-dose-only effect; inactive = flat fitted curve, though single readings scatter.
% is scaled to controls: 0 for no effect and ±100 for the full control effect; potency is read from the fitted curve at half-maximal effect.

For the test, the system named is Uracil-DNA glycosylase. Nature of the test: Primary qHTS assay for inhibitors of Activation Induced Cytidine Deaminase (AID): UDG Counterscreen signal. Also: nearly all actives have a fitted effect of over 65% in size. The note with it: FRET deamination/UDG coupled assay, UDG read, 4 h; series mostly up to 115 µM; activity change, negative = inhibition: at the top concentration. An excerpt:
Assay Provider (PI) Patricia Gearhart Ph.D.
National Institute on Aging
National Institute of Health (NIH), Bethesda, MD
Assay Provider (PI) Rahul Kohli Ph.D.
Perelman School of Medicine
University of Pennsylvania, Philadelphia, PA
Activation-Induced Deaminase (AID) is a cytosine deaminase which converts cytosine into uracil within stretches of ssDNA. The presence of uracil in DNA initiates a cascade of mutagenic DNA repair to introduce point mutations and DNA double strand breaks. Specific targeting of AID to the immunoglobulin heavy chain loci (Igh) promotes mutagenesis in the antibody variable region for somatic hypermutation (SHM) or switch regions leading to class switch recombination (CSR). However, AID also plays a role in accumulating unnecessary mutations across the genome. Mis-targeting of AID results in the initiation of tumor development and leads to greater drug resistance among cancer cells when continually expressed. To identify an AID inhibitor, a small molecule library will be screened in collaboration with NCATS core facility at NIH. To confirm biological function, inhibitors will be examined in an in vitro murine B-cell activation assay and subsequent secondary validation screens. Top molecules will be further screened to identify inhibitory efficacy against a wild type primary splenocytes assay. Using these approaches, we hope to identify a small molecule with great efficacy and low toxicity for use as a molecular probe to further characterize AID's intricacies, or even as a therapeutic.
A FRET based analysis of cytosine deamination, was developed to identify potential inhibitors of AID catalytic activity. This screen has two signal output, Read 1 evaluates the AID inhibition response. The second readout (Read 2) evaluates UDG response and is uses as a counterscreen to exclude false positive inhibitors. Inhibition in AID and inactivity in the UDG signal is the desired outcome for this assay.
SEQUENCE No. (e.g., 1, 2, 3, etc.); […] (e.g., Cells, Incubation, Reagent, etc.); VALUE; DESCRIPTION
1a; Reagent; 3 uL; [4/3x] 1 uM AID/2.67 U/mL UDG
1b; Reagent; 3 uL; 2 U/mL UDG
1c; Reagent; 3 uL; 1 uM AID
2a; Compound; 46 nL; Follow-up plates (0.64 uM - 10 mM)
2b; Control; 46 nL; ATA ([…] - 10 mM)
3; Time; 10 min; incubation at room temperature
5; Time; 4 hr; incubation at room temperature
6; Reagent; 4 uL; [2x] 250 mM NaOH
7; Time; 15 sec; centrifuge at 1000 rpm
8; Time; 30 min; incubation at room temperature
9a; Detection; fluorescence (Read 1: AID); EnVision (PerkinElmer) plate reader, 540 excitation and 590 emission filters
9b; Detection; fluorescence (Read 2: UDG); EnVision (PerkinElmer) plate reader, 560 excitation and 665 emission filters
NOTES (numbers refer to sequence above)
1a; Reagents were dispensed in a medium-binding black solid-bottom Greiner plates (789176F) using a BioRptr liquid dispenser. Dispense 3 uL of [4/3x] 1 uM AID (provided by Kohli lab) and [4/3x] 2 U/mL UDG (NEB M0280L) into columns 1, 2, 5 to 48.
1b; Dispense 3 uL of [4/3x] 2 U/mL UDG into column 3.
1c; Dispense 3 uL of [4/3x] 1 uM AID into column 4.
2a; Compound (7-points [uM] (0.64; 3.2; 16; 80; 400; 2,000; 10,000; 20,000) double pin-transferred (Dip Factor = 2) using the Kalypsys (Wako USA) pintool equipped with a 1536 pinhead for a final concentration range of 7.32 nM - 114 uM.
2b; 10 mM Aurintricarboxylic Acid (Sigma A1895) (ATA, 8-point, n = 2, 1:2.5 dilution in column 2) double pin-transferred (Dip Factor = 2) using the Kalypsys (Wako USA) pintool equipped with a 1536 pinhead for a [final] range of 186 nM - 114 uM.
3; Room temperature incubation.
4; Dispense 1 uL of substrate mixture from the Kohli lab [4x] […] DJC20 and [4x] 250 nM DJC23 into columns 1 to 48 .
5; Room temperature incubation.
6; Dispense 4 uL of substrate mixture [2x] 250 mM NaOH into columns 1 to 48.
7; Centrifugation step to remove bubbles.
8; Room temperature incubation
9a; Fluorescence signal (column label AID) was read using the EnVision plate reader. […]
(In general: qHTS replaces the single test concentration by a dilution series.)
For `O=C(COc1cc(Cl)c(Cl)cc1Cl)Nc1ccc2oc(-c3ccncc3)nc2c1`, the “activity change, negative = inhibition” value was -4.4%.

As to `COc1ccc(NC(=O)COc2ccc(F)cc2)c2cccnc12`, the “activity change, negative = inhibition” value was 4.14%.

As for `O=C(CCC1CCCC1)N1CCN(CC2CC=CCC2)CC1` (stereo not given), the “activity change, negative = inhibition” value was -5.57%.

Turning to `O=C(OCC(=O)c1cccs1)c1cccc(O)c1`, the “activity change, negative = inhibition” value is 12.3%.

For the compound `Cc1scc(C(=O)NCCC2=CCCCC2)c1C`, the “activity change, negative = inhibition” value is -2.73%.

For `Cn1c(=O)c2c(ncn2CC(=O)OCc2ccccc2F)n(C)c1=O`, the “activity change, negative = inhibition” value was -7.56%.

For `COc1ccc2c(CCNC(=O)CCNc3nc(Cl)nc4nc[nH]c34)c[nH]c2c1`, the “activity change, negative = inhibition” value was 0%.

Take `Cc1cn2c(=O)cc(COC(=O)COc3ccccc3)nc2s1`: the “activity change, negative = inhibition” value was 3.76%.

For the compound `CNCCC(F)(F)F`, the “activity change, negative = inhibition” value was -1.7%.

As to `O=C(COC(=O)Cc1n[nH]c(=O)c2ccccc12)NCC1CCCO1` (stereo not given), the “activity change, negative = inhibition” value is -1.41%.

In the case of `O=C(C1=COCCO1)N1CCN(c2ccccc2)CC1`, the “activity change, negative = inhibition” value was -24.2%.

Regarding `CCCCn1c(=O)[nH]c(=O)c2c1nc(COC(=O)c1cc(C)ccc1C)n2CCC`, the “activity change, negative = inhibition” value was -5.99%.

Consider `CCc1ccc(N(CC)C(=O)CCn2cnc3onc(-c4ccc(F)cc4)c3c2=O)cc1`, for which the Potency was 89.1 µM (active).

As for `CCCc1ccc(OC(=O)c2ccc3c(c2)-c2ccccc2C3=O)cc1`, the “activity change, negative = inhibition” value is -5.71%.

As for `CCOc1ccc(-c2csc(-c3ccc(Cl)cc3)n2)cc1`, the “activity change, negative = inhibition” value is -7.65%.

As for `CC(C)(C)c1ccccc1OCC(=O)Nc1cccc(C#N)c1`, the “activity change, negative = inhibition” value is -9.25%.

For the compound `CCCC(=O)Nc1ccccc1N1CCN(Cc2nc3ccccc3n2C)CC1`, the “activity change, negative = inhibition” value was -1.83%.

Turning to `OC(Cc1c[nH]c2ccccc12)(c1ccccc1)c1ccccc1`, the “activity change, negative = inhibition” value was -6.36%.

Regarding `CCC(C)Nc1oc(-c2ccc(COc3ccc(Cl)cc3)o2)nc1C#N` (stereo not given), the “activity change, negative = inhibition” value is -4.75%.

Consider `C/C(=N/Nc1ccnc2cc(Cl)ccc12)c1cccc(N)c1`, for which the “activity change, negative = inhibition” value was -26.9%.

Turning to `CC1CCN(C(=O)CSc2nnc(-c3ccco3)n2N)CC1`, the “activity change, negative = inhibition” value was 3.21%.

With `COc1cc(SC)ccc1C(=O)Oc1cccc(F)c1`, the “activity change, negative = inhibition” value was -2.38%.

Regarding `Cc1ccccc1C(=O)c1cc2ccccc2o1`, the “activity change, negative = inhibition” value was -4.15%.

As for `O=[N+]([O-])c1cc(S(=O)(=O)Nc2ccccc2NS(=O)(=O)c2cccs2)ccc1Cl`, the “activity change, negative = inhibition” value was -0.862%.

In the case of `O=C1C(O)=C(c2ccccc2)C(c2ccccc2)N1Cc1ccccn1` (stereo not given), the “activity change, negative = inhibition” value was -8.73%.

For `CCCc1cc(=O)oc2c(C)c(OCC(=O)NCc3ccccn3)ccc12`, the “activity change, negative = inhibition” value is 2.15%.

Consider `Cc1cnc(NC(=O)c2nc(C)n(-c3ccc(Cl)cc3)n2)s1`, for which the “activity change, negative = inhibition” value is -1.14%.

`COc1ccc(N(CC(=O)N2CCN(C)CC2)S(=O)(=O)c2ccccc2)cc1Cl`: the “activity change, negative = inhibition” value was 0%.

In the case of `CC(C)COC(=O)c1nn(Cc2ccccc2)c(=O)c2ccccc12`, the “activity change, negative = inhibition” value was 4.07%.

For the compound `COc1ccc(NS(=O)(=O)c2ccc(N3C(=O)C(C)CS3(=O)=O)cc2)cc1Cl` (stereo not given), the “activity change, negative = inhibition” value is -1.04%.

In the case of `CNC(=S)NNC(=O)c1cccc(C)c1`, the “activity change, negative = inhibition” value is -13.5%.

Turning to `CCN1CCC(CNC(=O)c2cc(C)nc3cc(F)ccc23)CC1`, the “activity change, negative = inhibition” value is -2.03%.

As for `COc1ccc(COC(=O)C2CCN(S(=O)(=O)c3c(Cl)cccc3Cl)CC2)cc1F`, the “activity change, negative = inhibition” value is 3.16%.

As to `CCCN1C=NS(=O)(=O)c2cc(C(=O)NC(C)(C)C)ccc21`, the “activity change, negative = inhibition” value is 9.86%.

`O=C(CCn1ccc2ccccc21)N1CCN(S(=O)(=O)c2ccccc2)CC1`: the “activity change, negative = inhibition” value is -11.7%.

Take `COCC(=O)N(Cc1cccs1)C1CC1`: the “activity change, negative = inhibition” value was -5.11%.

`Cn1nc(C(=O)Nc2ccc(C(F)(F)F)cc2)c2ccccc2c1=O`: the “activity change, negative = inhibition” value was -3.73%.

`CN(Cc1ccc2c(c1)OCCO2)CC(O)COc1ccccc1C(C)(C)C` (stereo not given): the “activity change, negative = inhibition” value was -12.4%.

In the case of `Cc1csc(SCCCOc2ccc(C#N)cc2)n1`, the “activity change, negative = inhibition” value is 3.62%.

Turning to `CCCCC(CC)CNc1ncnc2sccc12` (stereo not given), the “activity change, negative = inhibition” value was -2.93%.

In the case of `N#Cc1ccc(CNc2cc(Cl)ccc2Cl)cc1`, the “activity change, negative = inhibition” value is 4.42%.

In the case of `O=C1/C(=C/c2cccc(Br)c2)CCc2ccccc21`, the “activity change, negative = inhibition” value was -7.11%.

Turning to `COc1ccc2c(c1)c(N1CCCC1=O)c(C(=O)Nc1ccc(OC)c(Cl)c1)n2C`, the “activity change, negative = inhibition” value is 2%.

As for `Cc1ccc(C(=O)NC(C)C)c(Cl)c1`, the “activity change, negative = inhibition” value is -0.64%.

Take `O=C(Nc1cccc(S(=O)(=O)N2CCCC2)c1)c1n[nH]c2ccccc12`: the “activity change, negative = inhibition” value was -0.902%.

Turning to `COc1ccc(CNC(=S)NCC(C)N2CCCCC2C)cc1` (stereo not given), the “activity change, negative = inhibition” value is 1.69%.

In the case of `N#Cc1cccc(C(=O)NC(c2ccccc2)c2cccs2)c1` (stereo not given), the “activity change, negative = inhibition” value was 4.19%.

Regarding `Cc1ccc(-c2cnc3ccccc3n2)c(C)c1`, the “activity change, negative = inhibition” value is -11.7%.

Regarding `Cc1ccccc1OCc1ccc(-c2nc(C#N)c(N3CCCCC3)o2)o1`, the “activity change, negative = inhibition” value was -12.8%.

`CCC(NC(=O)C1CC1)c1ccccc1` (stereo not given): the “activity change, negative = inhibition” value is 4%.

`N#Cc1cccnc1NCCC12CC3CC(CC(C3)C1)C2`: the “activity change, negative = inhibition” value is -4.49%.

With `CC(C)=CC(=O)Nc1ccccc1SC1CCCC1`, the “activity change, negative = inhibition” value is -4.3%.

Consider `Cc1nc2ccc(C(=O)NCC(=O)NCC(F)(F)F)cc2nc1C`, for which the “activity change, negative = inhibition” value was -2.66%.

Regarding `OC(COCc1ccccc1F)Cn1nnc(-c2cccnc2)n1` (stereo not given), the “activity change, negative = inhibition” value was -1.08%.

For `O=S(=O)(CCN1CCN(c2cnccn2)CC1)c1ccccc1`, the “activity change, negative = inhibition” value is 5.91%.

In the case of `FC(F)(F)c1cccc(Oc2ncnc3sc(-c4ccccc4)cc23)c1`, the “activity change, negative = inhibition” value is -7.76%.

On to `Cc1ccc(-c2nnc(SCC(=O)Nc3cc(C)on3)n2C2CC2)cc1`, for which the “activity change, negative = inhibition” value is -0.087%.

Turning to `Cc1ccc2c(COC(=O)C3CCCO3)cc(=O)oc2c1C` (stereo not given), the “activity change, negative = inhibition” value was 0.708%.

On to `O=C(CSc1nc2ccccc2nc1Cc1ccccc1)N1CCCCC1`, for which the “activity change, negative = inhibition” value was -22.1%.

In the case of `Cc1cc(=O)oc2c(C)c(OC(C)C(=O)NCCc3ccc(S(N)(=O)=O)cc3)ccc12` (stereo not given), the “activity change, negative = inhibition” value is -0.637%.

As for `O=C(CCc1ncc(-c2ccc(F)cc2)o1)NCc1ccc(OC(F)F)cc1`, the “activity change, negative = inhibition” value was 7.08%.

On to `O=C(NCc1cccc(OC(F)F)c1)c1ccccc1-n1cnnn1`, for which the “activity change, negative = inhibition” value is 0.583%.

With `Cc1cc2nc(-c3ccccc3)c(-c3ccccc3)nc2cc1C`, the “activity change, negative = inhibition” value was 6.41%.

Consider `COc1ccccc1Oc1c(C)oc2cc(OC(=O)c3ccc4c(c3)OCO4)ccc2c1=O`, for which the “activity change, negative = inhibition” value is 12.7%.

For `COc1cc(/C=N/O)ccc1O`, the “activity change, negative = inhibition” value was 0.299%.
